Results published in article PMC7862700, “An all-to-all approach to the identification of sequence-specific readers for epigenetic DNA modifications on cytosine”.

Experiments:
Assay in all cases: DAPPL (digital affinity profiling via proximity ligation, sequencing); 10 mM Tris-HCl pH 7.5, 50 mM NaCl, 1 mM DTT, 4% glycerol, room temperature, 30 min; GST-TFs on glutathione beads, 16-mer random dsDNA library, 0.1% formaldehyde crosslink after washing; high values mean tight binding
FEV = target: T1, FEV (Homo sapiens, UniProt Q99581 1-238); conditions: protein: recombinant; tags: N-terminal GST; dsDNA, one strand shown
T1 sequence: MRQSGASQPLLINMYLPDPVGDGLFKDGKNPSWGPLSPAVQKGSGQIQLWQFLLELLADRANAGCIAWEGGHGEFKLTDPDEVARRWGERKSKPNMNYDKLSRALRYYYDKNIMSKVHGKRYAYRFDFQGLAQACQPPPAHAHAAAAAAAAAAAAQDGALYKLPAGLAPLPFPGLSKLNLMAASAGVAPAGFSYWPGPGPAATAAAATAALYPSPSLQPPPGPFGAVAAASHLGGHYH
Procedure, shortened: (§1)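 Human transcription factors were made in yeast as GST fusions, captured on glutathione beads and barcoded with DNA. With a tag-only sample included, the pool was incubated with 200 nmole of a random double-stranded 16-mer DNA library in Tris/NaCl/DTT/glycerol buffer at room temperature for 30 min, then crosslinked with 0.1% formaldehyde after washing, ligated by proximity, amplified and sequenced. For binding signal, each hexamer's read frequency for a factor is divided by its frequency for the tag-only sample.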

ETV5 = ETV5 (Homo sapiens, UniProt P41161 1-510); conditions: protein: recombinant; tags: N-terminal GST; dsDNA, one strand shown
Chain of ETV5 (P41161 whole entry): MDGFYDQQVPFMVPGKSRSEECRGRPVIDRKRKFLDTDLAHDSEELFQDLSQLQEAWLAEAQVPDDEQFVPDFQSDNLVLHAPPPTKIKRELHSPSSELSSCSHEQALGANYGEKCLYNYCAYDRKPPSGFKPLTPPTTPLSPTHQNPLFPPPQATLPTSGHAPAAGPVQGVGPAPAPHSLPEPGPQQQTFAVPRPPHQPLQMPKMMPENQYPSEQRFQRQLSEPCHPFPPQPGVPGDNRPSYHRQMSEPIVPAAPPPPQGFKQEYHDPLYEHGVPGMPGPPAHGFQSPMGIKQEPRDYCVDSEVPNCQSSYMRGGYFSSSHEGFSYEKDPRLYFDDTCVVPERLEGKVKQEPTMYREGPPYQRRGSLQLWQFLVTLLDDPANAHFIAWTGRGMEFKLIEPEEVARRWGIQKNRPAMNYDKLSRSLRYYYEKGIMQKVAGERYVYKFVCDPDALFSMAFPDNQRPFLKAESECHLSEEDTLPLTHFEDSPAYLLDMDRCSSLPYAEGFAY
Procedure, shortened: as §1

HSF1 = HSF1 (Homo sapiens, UniProt Q00613 1-529); conditions: protein: recombinant; tags: N-terminal GST; chain copies: 3; dsDNA, one strand shown
Chain of HSF1 (Q00613 whole entry): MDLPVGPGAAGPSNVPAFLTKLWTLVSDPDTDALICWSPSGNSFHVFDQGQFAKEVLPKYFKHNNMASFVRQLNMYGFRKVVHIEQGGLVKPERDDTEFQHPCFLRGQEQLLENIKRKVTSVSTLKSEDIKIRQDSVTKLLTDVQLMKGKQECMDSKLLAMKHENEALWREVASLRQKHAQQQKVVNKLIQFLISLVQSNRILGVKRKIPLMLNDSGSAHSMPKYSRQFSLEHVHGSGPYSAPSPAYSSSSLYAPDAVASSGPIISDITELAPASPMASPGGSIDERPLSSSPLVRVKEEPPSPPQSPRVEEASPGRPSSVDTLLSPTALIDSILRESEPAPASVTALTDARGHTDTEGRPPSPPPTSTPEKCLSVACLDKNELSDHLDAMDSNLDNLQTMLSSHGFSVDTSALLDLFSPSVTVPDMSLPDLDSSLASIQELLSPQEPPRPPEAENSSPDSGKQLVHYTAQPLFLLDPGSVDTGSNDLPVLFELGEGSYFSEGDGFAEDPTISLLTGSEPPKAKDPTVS
Procedure, shortened: as §1

SPIC = target: T2, SPIC (Homo sapiens, UniProt Q8N5J4 1-248); conditions: protein: recombinant; tags: N-terminal GST; dsDNA, one strand shown
T2 sequence: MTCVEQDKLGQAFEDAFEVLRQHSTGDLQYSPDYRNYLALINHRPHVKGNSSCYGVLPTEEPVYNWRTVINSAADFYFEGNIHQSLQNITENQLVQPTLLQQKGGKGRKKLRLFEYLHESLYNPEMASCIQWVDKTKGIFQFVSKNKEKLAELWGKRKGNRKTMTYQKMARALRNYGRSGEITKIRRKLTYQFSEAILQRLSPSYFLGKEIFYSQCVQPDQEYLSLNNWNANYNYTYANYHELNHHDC
Procedure, shortened: as §1

ELF4 = ELF4 (Homo sapiens, UniProt Q99607 1-663); conditions: protein: recombinant; tags: N-terminal GST; dsDNA, one strand shown
Chain of ELF4 (Q99607 whole entry): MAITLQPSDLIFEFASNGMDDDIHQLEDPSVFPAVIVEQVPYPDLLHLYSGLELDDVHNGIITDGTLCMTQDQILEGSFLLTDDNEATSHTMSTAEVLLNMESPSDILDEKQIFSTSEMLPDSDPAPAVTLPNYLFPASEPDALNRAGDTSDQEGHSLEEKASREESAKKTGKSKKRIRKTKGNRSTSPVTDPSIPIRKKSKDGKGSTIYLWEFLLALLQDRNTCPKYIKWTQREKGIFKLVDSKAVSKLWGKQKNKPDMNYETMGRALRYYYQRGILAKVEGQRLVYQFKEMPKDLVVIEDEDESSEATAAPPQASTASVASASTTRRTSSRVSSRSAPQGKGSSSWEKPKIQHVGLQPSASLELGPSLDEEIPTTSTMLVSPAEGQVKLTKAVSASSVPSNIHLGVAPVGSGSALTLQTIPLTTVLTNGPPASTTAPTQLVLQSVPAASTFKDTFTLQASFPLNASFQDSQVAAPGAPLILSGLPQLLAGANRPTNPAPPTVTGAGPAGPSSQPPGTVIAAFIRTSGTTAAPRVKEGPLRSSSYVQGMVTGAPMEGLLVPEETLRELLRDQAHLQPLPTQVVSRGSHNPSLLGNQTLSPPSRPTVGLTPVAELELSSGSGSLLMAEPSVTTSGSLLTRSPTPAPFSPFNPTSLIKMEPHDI
Procedure, shortened: as §1

ELK4 = target: T3, ELK4 (Homo sapiens, UniProt P28324-2 1-405); conditions: protein: recombinant; tags: N-terminal GST; dsDNA, one strand shown
T3 sequence: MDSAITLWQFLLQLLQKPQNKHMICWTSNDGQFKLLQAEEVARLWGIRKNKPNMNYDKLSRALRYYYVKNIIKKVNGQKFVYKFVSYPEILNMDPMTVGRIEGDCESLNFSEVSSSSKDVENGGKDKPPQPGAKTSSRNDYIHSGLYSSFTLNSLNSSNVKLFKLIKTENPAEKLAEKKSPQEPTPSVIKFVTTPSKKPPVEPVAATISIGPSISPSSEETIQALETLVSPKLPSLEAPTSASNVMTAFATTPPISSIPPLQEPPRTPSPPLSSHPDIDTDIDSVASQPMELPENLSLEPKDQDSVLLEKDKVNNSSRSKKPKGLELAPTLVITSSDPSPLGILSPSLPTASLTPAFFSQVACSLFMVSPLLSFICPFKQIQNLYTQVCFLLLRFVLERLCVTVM
Procedure, shortened: as §1

ETV2 = target: T4, ETV2 (Homo sapiens, UniProt O00321 1-342); conditions: protein: recombinant; tags: N-terminal GST; dsDNA, one strand shown
T4 sequence: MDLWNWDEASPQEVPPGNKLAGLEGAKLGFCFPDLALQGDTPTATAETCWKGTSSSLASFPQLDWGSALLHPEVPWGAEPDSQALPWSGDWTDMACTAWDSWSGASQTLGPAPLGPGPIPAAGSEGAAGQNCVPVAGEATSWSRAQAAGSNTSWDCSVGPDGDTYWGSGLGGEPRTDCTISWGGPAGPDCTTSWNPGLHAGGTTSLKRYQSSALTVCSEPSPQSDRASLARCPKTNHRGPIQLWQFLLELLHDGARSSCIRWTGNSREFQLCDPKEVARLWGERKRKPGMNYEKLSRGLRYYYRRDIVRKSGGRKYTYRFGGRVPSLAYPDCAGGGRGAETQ
Procedure, shortened: as §1

ELF3 = target: T5, ELF3 (Homo sapiens, UniProt P78545 1-371); conditions: protein: recombinant; tags: N-terminal GST; dsDNA, one strand shown
T5 sequence: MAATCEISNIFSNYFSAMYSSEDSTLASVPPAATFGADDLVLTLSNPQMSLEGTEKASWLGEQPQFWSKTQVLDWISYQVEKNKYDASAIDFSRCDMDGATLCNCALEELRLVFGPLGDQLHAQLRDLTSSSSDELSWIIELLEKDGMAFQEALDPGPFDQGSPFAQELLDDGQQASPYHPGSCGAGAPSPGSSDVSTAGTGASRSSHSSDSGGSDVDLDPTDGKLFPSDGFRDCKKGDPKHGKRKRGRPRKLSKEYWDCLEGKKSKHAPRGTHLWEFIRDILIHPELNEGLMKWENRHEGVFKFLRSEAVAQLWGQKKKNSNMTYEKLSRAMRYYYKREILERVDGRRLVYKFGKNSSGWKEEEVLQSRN
Procedure, shortened: as §1

CRX = CRX (Homo sapiens, UniProt O43186 1-299); conditions: protein: recombinant; tags: N-terminal GST; dsDNA, one strand shown
Chain of CRX (O43186 whole entry): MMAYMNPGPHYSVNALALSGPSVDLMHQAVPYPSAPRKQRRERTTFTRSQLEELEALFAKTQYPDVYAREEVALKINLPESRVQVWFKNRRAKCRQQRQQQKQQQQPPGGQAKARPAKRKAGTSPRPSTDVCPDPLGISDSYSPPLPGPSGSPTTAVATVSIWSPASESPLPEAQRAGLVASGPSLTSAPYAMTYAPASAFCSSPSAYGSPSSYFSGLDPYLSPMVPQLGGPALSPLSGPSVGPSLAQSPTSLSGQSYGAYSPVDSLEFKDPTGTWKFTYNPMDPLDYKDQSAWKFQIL
Procedure, shortened: as §1

ETV1 = ETV1 (Homo sapiens, UniProt P50549 1-477); conditions: protein: recombinant; tags: N-terminal GST; dsDNA, one strand shown
Chain of ETV1 (P50549 whole entry): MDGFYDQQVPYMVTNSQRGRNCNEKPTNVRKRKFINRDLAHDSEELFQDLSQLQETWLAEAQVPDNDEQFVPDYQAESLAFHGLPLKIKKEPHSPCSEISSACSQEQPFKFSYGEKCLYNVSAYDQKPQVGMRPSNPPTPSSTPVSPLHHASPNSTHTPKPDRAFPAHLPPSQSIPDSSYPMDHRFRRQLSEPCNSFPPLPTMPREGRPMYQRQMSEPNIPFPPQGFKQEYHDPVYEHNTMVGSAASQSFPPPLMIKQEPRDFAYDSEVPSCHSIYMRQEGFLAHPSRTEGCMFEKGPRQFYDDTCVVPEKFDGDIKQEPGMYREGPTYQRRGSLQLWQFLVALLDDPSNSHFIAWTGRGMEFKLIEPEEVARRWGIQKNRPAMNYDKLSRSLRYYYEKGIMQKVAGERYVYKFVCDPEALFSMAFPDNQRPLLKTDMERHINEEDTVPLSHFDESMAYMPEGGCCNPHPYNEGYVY
Procedure, shortened: as §1

ERF = target: T6, ERF (Homo sapiens, UniProt P50548 1-548); conditions: protein: recombinant; tags: N-terminal GST; dsDNA, one strand shown
T6 sequence: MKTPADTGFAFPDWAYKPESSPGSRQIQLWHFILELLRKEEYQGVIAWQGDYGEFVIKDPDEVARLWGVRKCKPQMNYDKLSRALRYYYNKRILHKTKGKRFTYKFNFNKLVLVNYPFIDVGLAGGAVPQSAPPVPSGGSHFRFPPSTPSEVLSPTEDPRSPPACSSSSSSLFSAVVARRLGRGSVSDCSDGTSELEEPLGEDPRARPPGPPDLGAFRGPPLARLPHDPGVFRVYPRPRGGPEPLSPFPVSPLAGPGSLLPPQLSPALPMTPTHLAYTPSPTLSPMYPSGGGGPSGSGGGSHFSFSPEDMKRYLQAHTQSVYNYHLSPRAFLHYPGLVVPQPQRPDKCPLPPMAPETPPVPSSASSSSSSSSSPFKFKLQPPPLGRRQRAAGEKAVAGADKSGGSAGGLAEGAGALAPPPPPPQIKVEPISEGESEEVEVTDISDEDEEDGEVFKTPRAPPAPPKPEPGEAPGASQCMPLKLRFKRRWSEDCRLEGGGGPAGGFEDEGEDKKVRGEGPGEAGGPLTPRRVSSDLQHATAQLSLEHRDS
Procedure, shortened: as §1

ETV3L = target: T7, ETV3L (Homo sapiens, UniProt Q6ZN32 1-361); conditions: protein: recombinant; tags: N-terminal GST; dsDNA, one strand shown
T7 sequence: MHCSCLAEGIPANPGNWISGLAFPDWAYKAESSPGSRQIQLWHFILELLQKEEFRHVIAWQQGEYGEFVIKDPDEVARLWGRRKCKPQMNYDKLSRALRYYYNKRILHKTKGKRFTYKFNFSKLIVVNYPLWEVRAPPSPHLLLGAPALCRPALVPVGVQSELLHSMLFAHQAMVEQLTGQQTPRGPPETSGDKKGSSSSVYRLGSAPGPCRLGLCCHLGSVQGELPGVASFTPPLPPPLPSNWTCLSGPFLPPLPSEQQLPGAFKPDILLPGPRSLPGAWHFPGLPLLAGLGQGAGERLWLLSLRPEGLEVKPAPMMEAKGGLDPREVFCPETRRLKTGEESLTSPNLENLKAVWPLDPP
Procedure, shortened: as §1

ETS2 = target: T8, ETS2 (Homo sapiens, UniProt P15036 1-469); conditions: protein: recombinant; tags: N-terminal GST; dsDNA, one strand shown
T8 sequence: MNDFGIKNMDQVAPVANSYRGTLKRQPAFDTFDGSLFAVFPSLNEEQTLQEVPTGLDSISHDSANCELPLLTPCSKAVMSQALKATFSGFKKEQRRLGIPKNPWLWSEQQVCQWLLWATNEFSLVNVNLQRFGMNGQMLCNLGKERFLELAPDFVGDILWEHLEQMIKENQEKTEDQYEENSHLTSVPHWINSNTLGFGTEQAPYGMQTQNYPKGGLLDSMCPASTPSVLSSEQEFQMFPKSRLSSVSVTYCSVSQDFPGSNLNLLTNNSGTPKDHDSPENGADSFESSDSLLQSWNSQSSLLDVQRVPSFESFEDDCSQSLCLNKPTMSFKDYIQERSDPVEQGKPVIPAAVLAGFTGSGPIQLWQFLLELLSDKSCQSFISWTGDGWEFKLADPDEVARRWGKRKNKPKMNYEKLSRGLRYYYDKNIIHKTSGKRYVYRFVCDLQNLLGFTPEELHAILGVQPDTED
Procedure, shortened: as §1

SPDEF = target: T9, SPDEF (Homo sapiens, UniProt O95238 1-335); conditions: protein: recombinant; tags: N-terminal GST; dsDNA, one strand shown
T9 sequence: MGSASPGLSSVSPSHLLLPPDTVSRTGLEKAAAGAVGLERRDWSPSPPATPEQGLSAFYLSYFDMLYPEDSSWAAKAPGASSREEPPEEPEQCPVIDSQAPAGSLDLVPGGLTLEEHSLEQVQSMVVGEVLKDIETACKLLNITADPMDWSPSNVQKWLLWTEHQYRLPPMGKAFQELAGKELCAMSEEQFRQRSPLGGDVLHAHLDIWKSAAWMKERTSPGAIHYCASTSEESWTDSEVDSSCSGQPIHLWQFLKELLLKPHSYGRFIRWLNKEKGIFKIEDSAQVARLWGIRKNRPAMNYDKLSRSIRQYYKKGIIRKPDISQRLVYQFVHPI
Procedure, shortened: as §1

ETV7 = target: T10, ETV7 (Homo sapiens, UniProt Q9Y603 1-341); conditions: protein: recombinant; tags: N-terminal GST; dsDNA, one strand shown
T10 sequence: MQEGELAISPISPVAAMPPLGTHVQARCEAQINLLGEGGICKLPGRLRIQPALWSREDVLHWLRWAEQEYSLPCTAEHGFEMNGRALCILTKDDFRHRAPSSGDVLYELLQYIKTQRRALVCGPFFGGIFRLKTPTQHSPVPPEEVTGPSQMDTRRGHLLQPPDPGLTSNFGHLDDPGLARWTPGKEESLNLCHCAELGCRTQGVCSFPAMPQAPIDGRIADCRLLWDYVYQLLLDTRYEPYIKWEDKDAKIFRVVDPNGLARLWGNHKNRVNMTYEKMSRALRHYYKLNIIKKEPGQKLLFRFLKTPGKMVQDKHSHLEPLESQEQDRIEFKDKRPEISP
Procedure, shortened: as §1

ELF5 = target: T11, ELF5 (Homo sapiens, UniProt Q9UKW6-2 1-255); conditions: protein: recombinant; tags: N-terminal GST; dsDNA, one strand shown
T11 sequence: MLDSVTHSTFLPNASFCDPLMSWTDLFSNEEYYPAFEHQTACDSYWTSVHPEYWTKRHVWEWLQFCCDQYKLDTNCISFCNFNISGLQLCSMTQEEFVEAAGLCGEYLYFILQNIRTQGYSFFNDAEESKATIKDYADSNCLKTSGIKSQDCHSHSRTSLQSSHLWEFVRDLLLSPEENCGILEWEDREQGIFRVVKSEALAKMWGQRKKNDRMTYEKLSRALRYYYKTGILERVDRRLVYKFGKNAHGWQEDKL
Procedure, shortened: as §1

ETV3 = target: T12, ETV3 (Homo sapiens, UniProt P41162-2 1-143); conditions: protein: recombinant; tags: N-terminal GST; dsDNA, one strand shown
T12 sequence: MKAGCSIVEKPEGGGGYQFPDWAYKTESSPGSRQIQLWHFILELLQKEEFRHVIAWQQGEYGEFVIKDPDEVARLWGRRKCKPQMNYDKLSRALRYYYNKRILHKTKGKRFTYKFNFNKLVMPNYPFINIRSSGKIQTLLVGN
Procedure, shortened: as §1

ETV6 = ETV6 (Homo sapiens, UniProt P41212 1-452); conditions: protein: recombinant; tags: N-terminal GST; dsDNA, one strand shown
Chain of ETV6 (P41212 whole entry): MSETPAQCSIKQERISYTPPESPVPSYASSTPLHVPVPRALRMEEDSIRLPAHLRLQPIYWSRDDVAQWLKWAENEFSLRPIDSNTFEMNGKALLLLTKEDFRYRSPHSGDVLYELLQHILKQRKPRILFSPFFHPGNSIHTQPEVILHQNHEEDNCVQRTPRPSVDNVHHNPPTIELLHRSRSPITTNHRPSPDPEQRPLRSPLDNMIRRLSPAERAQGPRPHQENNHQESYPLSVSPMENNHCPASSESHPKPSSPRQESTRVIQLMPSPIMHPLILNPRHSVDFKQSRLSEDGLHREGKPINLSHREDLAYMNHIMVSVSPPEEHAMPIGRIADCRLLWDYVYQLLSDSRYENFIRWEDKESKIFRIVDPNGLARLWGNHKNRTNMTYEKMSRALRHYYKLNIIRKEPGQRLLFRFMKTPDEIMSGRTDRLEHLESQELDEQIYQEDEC
Procedure, shortened: as §1

**Q.** GGTCTC was tested. Which binding signal (FEV) did it give?
**A.** 2.46 fold enrichment (6-mer frequency, TF over GST control)

**Q.** And the binding signal (ETV5)?
**A.** 2.46 fold enrichment (6-mer frequency, TF over GST control)

**Q.** And the binding signal (HSF1)?
**A.** 1.44 fold enrichment (6-mer frequency, TF over GST control)

**Q.** And the binding signal (SPIC)?
**A.** 2.4 fold enrichment (6-mer frequency, TF over GST control)

**Q.** And the binding signal (ELF4)?
**A.** 2.51 fold enrichment (6-mer frequency, TF over GST control)

**Q.** And the binding signal (ELK4)?
**A.** 2.64 fold enrichment (6-mer frequency, TF over GST control)

**Q.** What about the binding signal (ETV2) of the same sequence?
**A.** 2.18 fold enrichment (6-mer frequency, TF over GST control)

**Q.** And the binding signal (ELF3)?
**A.** 2.29 fold enrichment (6-mer frequency, TF over GST control)

**Q.** And the binding signal (CRX)?
**A.** 1.48 fold enrichment (6-mer frequency, TF over GST control)

**Q.** And the binding signal (ETV1)?
**A.** 2.58 fold enrichment (6-mer frequency, TF over GST control)

**Q.** And the binding signal (ERF)?
**A.** 2.29 fold enrichment (6-mer frequency, TF over GST control)

**Q.** And the binding signal (ETV3L)?
**A.** 2.36 fold enrichment (6-mer frequency, TF over GST control)

**Q.** And the binding signal (ETS2)?
**A.** 2.55 fold enrichment (6-mer frequency, TF over GST control)

**Q.** What about the binding signal (SPDEF) of the same sequence?
**A.** 1.93 fold enrichment (6-mer frequency, TF over GST control)

**Q.** And the binding signal (ETV7)?
**A.** 2.04 fold enrichment (6-mer frequency, TF over GST control)

**Q.** What about the binding signal (ELF5) of the same sequence?
**A.** 2.18 fold enrichment (6-mer frequency, TF over GST control)

**Q.** What about the binding signal (ETV3) of the same sequence?
**A.** 2.64 fold enrichment (6-mer frequency, TF over GST control)

**Q.** What about the binding signal (ETV6) of the same sequence?
**A.** 1.99 fold enrichment (6-mer frequency, TF over GST control)
